The results in this text go back to PubChem BioAssay (NCI).

Compounds without any hit were thinned out: in the full panel of roughly 79,000, 15% have a hit. Unmarked numbers belong to inactive results. Rule as the data show it: active = growth inhibition above about 70%; inactive = the rest.

One experiment is described as follows: NCI Yeast Anticancer Drug Screen. Data for the sgs1 mgt1 strain (AID 161).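 Also: 0% = growth of cultures given vehicle only.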 Conditions: S. cerevisiae sgs1 mgt1 strain, at 50.0 µM, active compounds read high. Summed up: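 Yeast cells carrying a defined DNA-repair defect were exposed to test compounds. Growth inhibition was measured relative to vehicle-treated controls.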
For `[N-]=[N+]=NC1(Cc2ccccc2)C(=O)Nc2ccccc2C1=O` (stereo not given), the growth inhibition was -19.4%.
The same measure, in the same setting: the same measure for `CCc1ccccc1NC(=O)CCl`: -0.35%; for `O=S1(=O)c2ccccc2NC(c2ccc3ccccc3c2)CC1c1ccccc1F` (stereo not given): -47%; for `C/C(=N\N=C(/C)c1cccc2ccccc12)c1cccc2ccccc12`: 4.7%.
For the molecule `C=CCC[P+](c1ccccc1)(c1ccccc1)c1ccccc1`, the growth inhibition was 28.2%.
Still for that read-out and setting: under `CCOC(=O)/C(C#N)=C\N(C)C` stands 5.65%; under `Cc1cccc(OCC(O)CN(Cc2ccsc2)c2ccccn2)c1` (stereo not given), 18.2%.
On the same count and under the same terms, under `COc1ccc(C(=O)C(c2ccc(OC)cc2)C2(O)C(=O)Nc3ccc([N+](=O)[O-])cc32)cc1` (stereo not given) stands 6.2%.
Same read-out and setting: the same measure for `CC12CCC(C1)C(C)(C)/C2=N\O` (stereo not given): 2.55%; for `COC(=O)C1C(=O)CC2CCCCC21` (stereo not given): -13.9%.
Turning to `CCSC1OC(C(COC(C)=O)OC(C)=O)C(OC(C)=O)C1NC(=O)OCc1ccccc1` (stereo not given), the growth inhibition is -4.5%.
Regarding `O=C(O)/C=C/C=C/c1ccc(Cl)cc1`, the growth inhibition is 4.3%.
Same read-out and setting: the same measure for `COC1(C)CNCC(C)(C)NC(=O)C(C)(OC)CNCC(C)(C)NC1=O` (stereo not given): -20.7%; for `[N-]=[N+]=CC(=O)C1OC1c1ccc(Br)cc1` (stereo not given): 22.9%.
The same measure, in the same setting: the same measure for `CCOC(CSc1cc(C)c2ccccc2n1)OCC`: -11.2%; for `NNC(=O)C(=O)N/N=C1/CCCC1C(=O)CCC(=O)Nc1ccc(Cl)cc1` (stereo not given): 0%.
The same measure, in the same setting: the same measure for `C/C(=N/O)C1c2ccccc2Cc2ccccc21`: -24.4%; for `Cc1cc(=O)c2cc(Br)cc(Br)c2[nH]1`: 8.3%; for `N#CCCN(Cc1ccccc1)CN1C(=O)c2ccccc2C1=O`: 12.1%.
In the case of `CNCCCCCNC`, the growth inhibition was -1.05%.
On the same count and under the same terms, the same measure for `O=C1c2ccccc2C(=O)c2c1oc1c2ccc2ccccc21`: -4.35%; for `CCC1(C)CC(=O)N(C/C=C(\C)CCC(=O)O)C(=O)C1`: -0.45%; for `O=c1[nH]ncc2ccc([N+](=O)[O-])cc12`: -1.25%.
Same read-out and setting: under `O=C(O)c1ccccc1P(=O)(O)c1ccccc1` stands -6.7%; under `CC(CO)(CO)N1C(=O)c2cccc3cc([N+](=O)[O-])cc(c23)C1=O`, 50.1%; under `CCCCC(CC)CSCCOC(C)OCCSCC(CC)CCCC` (stereo not given), 25.6%.
The same measure, in the same setting: under `CC(C)CCC[C@@H](C)[C@H]1CC[C@H]2[C@@H]3CC=C4C[C@@H](OC(=O)c5cccc6c(=O)c7ccccc7[nH]c56)CC[C@]4(C)[C@H]3CC[C@]12C` stands 3.3%; under `[Mn+2].[NH-]CC(=O)NC(Cc1ccccc1)C(=O)O.[NH-]CC(=O)NC(Cc1ccccc1)C(=O)O` (stereo not given), -10.7%; under `O=C(C/C(=N\NC(=O)C[n+]1ccccc1)C(=O)Nc1nc2ccc([N+](=O)[O-])cc2s1)CC(c1ccccc1)c1c(O)c2ccccc2oc1=O` (stereo not given), -17.2%.
As to `C1CCC(C2CCCC[N-]2)[N-]C1.C1CCC(C2CCCC[N-]2)[N-]C1.O=C(O)C(=O)O.[Ru+4]` (stereo not given), the growth inhibition is 16.2%.
Still for that read-out and setting: the same measure for `COc1cccc(/S(C)=N/S(=O)(=O)c2ccc(C)cc2)c1` (stereo not given): 2.8%; for `N#CCc1nc(-c2cc3ccccc3oc2=O)cs1`: -12.4%; for `CC(=O)C1CC=C(C)CC1` (stereo not given): 15.8%.
Same read-out and setting: under `CCS(=O)(=O)C(S(C)(=O)=O)S(=O)(=O)C(C)C` (stereo not given) stands 8.45%; under `CCC(C)C(=O)/C=C/c1ccccc1` (stereo not given), -2.85%.
With `O=C1CCCCC1C(O)(C(F)(F)F)C(F)(F)Cl` (stereo not given), the growth inhibition is -36.7%.
Still for that read-out and setting: under `O=C(O)c1ccc(-c2nn[nH]n2)cc1` stands -4%; under `Cc1c(C(=O)CC(=O)C(=O)NC2C3CC4CC(C3)CC2C4)[n+](=O)c2ccccc2n1[O-]` (stereo not given), -26.7%; under `Cc1nc(N)nc(C)c1N=Nc1ccc(Cl)cc1Cl`, 0.5%.
As to `c1ccc(C2=NC3CCCCC3S2)cc1` (stereo not given), the growth inhibition was 3.7%.

A further experiment is described as follows: NCI Yeast Anticancer Drug Screen. Data for the cln2 rad14 strain (AID 165).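 Also: 0% = growth equal to vehicle treated cultures.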 The conditions noted are these: S. cerevisiae cln2 rad14 strain, at 50.0 µM, active compounds read high. Summed up:
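Yeast carrying cln2 and rad14 alterations (cell cycle control and DNA damage repair) were exposed to compounds. Growth inhibition was measured against vehicle-treated controls.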
In the case of `[N-]=[N+]=NC1(Cc2ccccc2)C(=O)Nc2ccccc2C1=O` (stereo not given), the growth inhibition was 4.2%.
Take `CCc1ccccc1NC(=O)CCl`: the growth inhibition was 17.6%.
Still for that read-out and setting: the same measure for `O=S1(=O)c2ccccc2NC(c2ccc3ccccc3c2)CC1c1ccccc1F` (stereo not given): 4.95%; for `C/C(=N\N=C(/C)c1cccc2ccccc12)c1cccc2ccccc12`: -15.9%.
The same measure, in the same setting: under `C=CCC[P+](c1ccccc1)(c1ccccc1)c1ccccc1` stands -3.4%; under `CCOC(=O)/C(C#N)=C\N(C)C`, 5.65%; under `Cc1cccc(OCC(O)CN(Cc2ccsc2)c2ccccn2)c1` (stereo not given), 37.3%.
Consider `COc1ccc(C(=O)C(c2ccc(OC)cc2)C2(O)C(=O)Nc3ccc([N+](=O)[O-])cc32)cc1` (stereo not given), for which the growth inhibition is 18.5%.
Take `CC12CCC(C1)C(C)(C)/C2=N\O` (stereo not given): the growth inhibition was 4.85%.
Still for that read-out and setting: the same measure for `COC(=O)C1C(=O)CC2CCCCC21` (stereo not given): 20.6%; for `CCSC1OC(C(COC(C)=O)OC(C)=O)C(OC(C)=O)C1NC(=O)OCc1ccccc1` (stereo not given): 7.2%; for `O=C(O)/C=C/C=C/c1ccc(Cl)cc1`: -14%.
On the same count and under the same terms, under `COC1(C)CNCC(C)(C)NC(=O)C(C)(OC)CNCC(C)(C)NC1=O` (stereo not given) stands -17%.
Regarding `[N-]=[N+]=CC(=O)C1OC1c1ccc(Br)cc1` (stereo not given), the growth inhibition is 24.4%.
The same measure, in the same setting: under `CCOC(CSc1cc(C)c2ccccc2n1)OCC` stands 3.35%.
Same read-out and setting: the same measure for `NNC(=O)C(=O)N/N=C1/CCCC1C(=O)CCC(=O)Nc1ccc(Cl)cc1` (stereo not given): -0.2%; for `C/C(=N/O)C1c2ccccc2Cc2ccccc21`: -12.8%; for `Cc1cc(=O)c2cc(Br)cc(Br)c2[nH]1`: 0.05%.
The same measure, in the same setting: the same measure for `N#CCCN(Cc1ccccc1)CN1C(=O)c2ccccc2C1=O`: 17.9%; for `CNCCCCCNC`: -5.45%; for `O=C1c2ccccc2C(=O)c2c1oc1c2ccc2ccccc21`: -16.1%.
Consider `CCC1(C)CC(=O)N(C/C=C(\C)CCC(=O)O)C(=O)C1`, for which the growth inhibition was -8.4%.
Still for that read-out and setting: the same measure for `O=c1[nH]ncc2ccc([N+](=O)[O-])cc12`: -1.25%.
On the same count and under the same terms, the same measure for `O=C(O)c1ccccc1P(=O)(O)c1ccccc1`: 5.35%; for `CC(CO)(CO)N1C(=O)c2cccc3cc([N+](=O)[O-])cc(c23)C1=O`: 31.1%; for `CCCCC(CC)CSCCOC(C)OCCSCC(CC)CCCC` (stereo not given): 39.9%.
Same read-out and setting: the same measure for `CC(C)CCC[C@@H](C)[C@H]1CC[C@H]2[C@@H]3CC=C4C[C@@H](OC(=O)c5cccc6c(=O)c7ccccc7[nH]c56)CC[C@]4(C)[C@H]3CC[C@]12C`: -4.95%; for `[Mn+2].[NH-]CC(=O)NC(Cc1ccccc1)C(=O)O.[NH-]CC(=O)NC(Cc1ccccc1)C(=O)O` (stereo not given): -34.2%.
`O=C(C/C(=N\NC(=O)C[n+]1ccccc1)C(=O)Nc1nc2ccc([N+](=O)[O-])cc2s1)CC(c1ccccc1)c1c(O)c2ccccc2oc1=O` (stereo not given): the growth inhibition is 1.6%.
Same read-out and setting: under `C1CCC(C2CCCC[N-]2)[N-]C1.C1CCC(C2CCCC[N-]2)[N-]C1.O=C(O)C(=O)O.[Ru+4]` (stereo not given) stands 11.8%; under `COc1cccc(/S(C)=N/S(=O)(=O)c2ccc(C)cc2)c1` (stereo not given), -6.65%.
Still for that read-out and setting: the same measure for `N#CCc1nc(-c2cc3ccccc3oc2=O)cs1`: 3.7%; for `CC(=O)C1CC=C(C)CC1` (stereo not given): 14.6%; for `CCS(=O)(=O)C(S(C)(=O)=O)S(=O)(=O)C(C)C` (stereo not given): -9.15%.
Still for that read-out and setting: under `CCC(C)C(=O)/C=C/c1ccccc1` (stereo not given) stands -25.3%; under `O=C1CCCCC1C(O)(C(F)(F)F)C(F)(F)Cl` (stereo not given), -13.7%; under `O=C(O)c1ccc(-c2nn[nH]n2)cc1`, -11.8%.
Take `Cc1c(C(=O)CC(=O)C(=O)NC2C3CC4CC(C3)CC2C4)[n+](=O)c2ccccc2n1[O-]` (stereo not given): the growth inhibition is 16.3%.
Still for that read-out and setting: under `Cc1nc(N)nc(C)c1N=Nc1ccc(Cl)cc1Cl` stands -7.3%; under `c1ccc(C2=NC3CCCCC3S2)cc1` (stereo not given), -32.3%.
